About 79,000 compounds went through this panel and 15% of them were active in at least one assay; those are over-represented in the sample as a whole. Calls of active or inactive are those of the source. Cut-off read from the data, not from the text of the source: active = growth inhibition above about 70%; inactive = the rest.
How the values were obtained:
[1] = NCI Yeast Anticancer Drug Screen. Data for the rad52 strain (AID 147);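 note: 0% = growth of vehicle-treated control cultures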; conditions: S. cerevisiae rad52 mutant growth inhibition, active compounds read high
Summary of the method: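 Compounds are applied to a genetically defined yeast strain lacking normal DNA damage repair, and inhibition of growth is expressed relative to cultures given vehicle only.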

[2] = NCI Yeast Anticancer Drug Screen. Data for the wt1 strain (AID 149);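 note: 0% = growth of vehicle-treated wt1 cultures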; conditions: S. cerevisiae wt1 strain (SPY 50644) growth inhibition, active compounds read high
Summary of the method: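 Measured: growth of wt1 yeast under compound versus vehicle treatment, reported as inhibition.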

[3] = NCI Yeast Anticancer Drug Screen. Data for the rad50EPP+ strain (AID 151);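 note: 0% = growth of vehicle-treated control cultures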; conditions: S. cerevisiae rad50 mutant strain, active compounds read high
Summary of the method: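 Compounds were applied to the rad50EPP+ yeast strain, which bears a defined DNA repair alteration, and growth inhibition was determined relative to vehicle-treated cultures.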

[4] = NCI Yeast Anticancer Drug Screen. Data for the mgt1 strain (AID 153); conditions: S. cerevisiae mgt1 mutant growth inhibition, active compounds read high
Summary of the method: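 Strain: mgt1 yeast, one of a set carrying defined DNA damage repair or cell cycle control alterations. Compound-treated growth compared with vehicle.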

[5] = NCI Yeast Anticancer Drug Screen. Data for the rad50 strain (AID 155);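 note: 0% = growth of vehicle-only cultures of the same strain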; conditions: S. cerevisiae rad50 strain growth inhibition, active compounds read high
Summary of the method: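 Growth of the mutant yeast was measured after compound exposure and referenced to vehicle-treated cultures.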

[6] = NCI Yeast Anticancer Drug Screen. Data for the mec2-1 strain (AID 157); conditions: S. cerevisiae mec2-1 strain, active compounds read high
Summary of the method: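 Strain: mec2-1 (DNA repair/cell cycle alteration). Compound exposure, then growth measured; inhibition expressed relative to vehicle.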

[7] = NCI Yeast Anticancer Drug Screen. Data for the sgs1 mgt1 strain (AID 161);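 note: 0% = growth of cultures given vehicle only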; conditions: S. cerevisiae sgs1 mgt1 strain, active compounds read high
Summary of the method: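 Test agents were incubated with a DNA-repair-mutant yeast strain. Growth was then read and compared against vehicle-treated controls.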

[8] = NCI Yeast Anticancer Drug Screen. Data for the CLN2oe strain (AID 163);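 note: 0% = growth of vehicle-only control cultures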; conditions: S. cerevisiae CLN2oe strain, active compounds read high
Summary of the method: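 Growth of a genetically modified yeast strain is measured after compound exposure and compared with cultures given vehicle alone.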

[9] = NCI Yeast Anticancer Drug Screen. Data for the cln2 rad14 strain (AID 165);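 note: 0% = growth equal to vehicle treated cultures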; conditions: S. cerevisiae cln2 rad14 strain, active compounds read high
Summary of the method: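 Compounds are applied to the cln2 rad14 yeast strain, and growth is then compared with that of vehicle-treated cultures to give inhibition.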

[10] = NCI Yeast Anticancer Drug Screen. Data for the bub3 strain (AID 167); conditions: S. cerevisiae bub3 mutant strain, active compounds read high
Summary of the method: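 Whole-cell yeast assay. The mutant strain was incubated with compounds, and growth inhibition was determined by comparison with vehicle-treated cells.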

[11] = NCI Yeast Anticancer Drug Screen. Data for the wt2 strain (AID 169);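 note: 0% = growth of vehicle-treated yeast cultures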; conditions: S. cerevisiae wt2 strain growth inhibition, active compounds read high
Summary of the method: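 This strain belongs to a panel of yeast strains with defined genetic alterations in DNA damage repair or cell cycle control. Compounds are applied, and growth inhibition is measured against vehicle-treated cultures.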

[12] = NCI Yeast Anticancer Drug Screen. Data for the mlh1 strain (AID 171);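 note: 0% = growth of vehicle-treated control cultures of the same strain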; conditions: S. cerevisiae mlh1 strain growth inhibition, active compounds read high
Summary of the method: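 Growth of the mutant yeast strain after compound exposure, expressed as inhibition relative to vehicle-only controls.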

[13] = NCI Yeast Anticancer Drug Screen. Data for the sgs1 strain (AID 173);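 note: 0% = growth of vehicle-only control cultures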; conditions: S. cerevisiae sgs1 mutant, active compounds read high
Summary of the method: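 Growth of a yeast strain bearing a defined genetic alteration is measured after compound treatment. Inhibition is expressed relative to vehicle-only controls.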

[14] = NCI Yeast Anticancer Drug Screen. Data for the mlh1 rad18 strain (AID 175); conditions: S. cerevisiae mlh1 rad18 strain growth inhibition, active compounds read high
Summary of the method: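 Read-out is yeast growth inhibition, calculated against vehicle-only controls. The compound was applied to a strain engineered with DNA damage repair alterations.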

[15] = NCI Yeast Anticancer Drug Screen. Data for the rad18 strain (AID 177); conditions: S. cerevisiae rad18 mutant growth inhibition, active compounds read high
Summary of the method: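 Growth of the mutant yeast strain after compound exposure, normalised to vehicle-only cultures.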

[16] = at 5.0 µM (retest, dose inferred, filed as 0.5)
[17] = at 50.0 µM (retest, dose inferred, filed as 5.0)

Measured: growth inhibition

Clc1ccc(NCNC2Nc3ccccc3N2)cc1Cl
active: [1]; at 33.0 µM 97% | [1]; at 100.0 µM 98% | [2]; at 33.0 µM 81% | [2]; at 100.0 µM 99% | [3]; at 11.0 µM 88% | [3]; at 33.0 µM 98% | [3]; at 100.0 µM 98% | [4]; at 33.0 µM 85% | [4]; at 100.0 µM 99% | [5]; at 33.0 µM 93% | [5]; [17] 99% | [5]; at 100.0 µM 98% | [6]; at 33.0 µM 93% | [6]; [17] 99% | [6]; at 100.0 µM 98% | [7]; [17] 99% | [8]; at 33.0 µM 89% | [8]; at 100.0 µM 98% | [9]; [17] 83% | [10]; at 33.0 µM 91% | [10]; [17] 99% | [10]; at 100.0 µM 99% | [11]; at 33.0 µM 91% | [11]; at 100.0 µM 98% | [12]; at 33.0 µM 71% | [12]; at 100.0 µM 99% | [13]; at 33.0 µM 92% | [13]; at 100.0 µM 99% | [14]; [17] 98% | [15]; at 11.0 µM 92% | [15]; at 33.0 µM 96% | [15]; at 100.0 µM 98%
inactive: [1]; at 1.2 µM -1% | [1]; at 3.7 µM -1% | [1]; at 11.0 µM 18% | [2]; at 1.2 µM 2% | [2]; at 3.7 µM 7% | [2]; at 11.0 µM 8% | [3]; at 1.2 µM 8% | [3]; at 3.7 µM 16% | [4]; at 1.2 µM -4% | [4]; at 3.7 µM -3% | [4]; at 11.0 µM 4% | [5]; at 1.2 µM -1% | [5]; at 3.7 µM -3% | [5]; [16] 4% | [5]; at 11.0 µM 17% | [5]; at 50.0 µM 25.6% | [6]; at 1.2 µM 0% | [6]; at 3.7 µM 5% | [6]; [16] -6% | [6]; at 11.0 µM 17% | [6]; at 50.0 µM 9.15% | [7]; [16] 18% | [7]; at 50.0 µM 8.15% | [8]; at 1.2 µM -5% | [8]; at 3.7 µM -13% | [8]; at 11.0 µM -3% | [9]; [16] 20% | [9]; at 50.0 µM -9.7% | [10]; at 1.2 µM 1% | [10]; at 3.7 µM -8% | [10]; [16] 26% | [10]; at 11.0 µM -2% | [10]; at 50.0 µM 10.2% | [11]; at 1.2 µM -4% | [11]; at 3.7 µM -1% | [11]; at 11.0 µM 9% | [12]; at 1.2 µM -2% | [12]; at 3.7 µM 0% | [12]; at 11.0 µM 13% | [13]; at 1.2 µM 1% | [13]; at 3.7 µM 5% | [13]; at 11.0 µM 34% | [14]; [16] 55% | [14]; at 50.0 µM 29.8% | [15]; at 1.2 µM 27% | [15]; at 3.7 µM 65%

Reference: PubChem BioAssay (NCI)
